# Results with a measured potency or affinity are listed apart.
# System: Escherichia coli
# Details: Concentration 32 ug.mL-1; ASSAY_TEST Inhibition of Bacterial Growth; detection method Absorption (OD600); MEDIA CAMHB; plate type 384well; NBS; CORNING #3640; time 18 hr
row,Compound,Inhibition
1,Cc1ncc(CNc2cccc(F)c2)c(N)n1,3.54%
2,CC(C)n1cc(NC(=O)c2cc(NC(=O)c3cc(NC=O)cn3C(C)C)cn2C)cc1C(=O)NCCCN(C)C.O=C(O)C(F)(F)F,-12.14%
3,COC(=O)c1ccc(C(=O)Nc2cc(C(=O)Nc3cc(C(=O)NCCN4CCOCC4)n(C)c3)n(C)c2)cc1.O=C(O)C(F)(F)F,-5.56%
4,CC(=O)Nc1cc(C(=O)Nc2cc(C(=O)Nc3cc(C(=O)NCCCN(C)C)n(C)c3)n(C)c2)n(C)c1.O=C(O)C(F)(F)F,-5.37%
5,COCCOC1CCN(C(=O)c2cc(NC(=O)c3cc(NC(=O)c4ccc(/C=C/c5cnc6ccccc6c5)cc4)cn3C)cn2C)CC1,7.07%
6,Cc1ncc(Cn2cc(CO)nn2)c(N)n1,-17.13%
7,Cc1ncc(CNc2ccc(C(C)(C)C)cc2)c(N)n1,-7.27%
8,COC(=O)c1ccc(C(=O)Nc2cc(C(=O)Nc3cc(C(=O)NCCCN(C)C)n(C)c3)n(C)c2)cc1.O=C(O)C(F)(F)F,-9.36%
9,Cc1ncc(Cn2cc(CC(N)C(=O)O)nn2)c(N)n1.Cl (stereo not given),-16.87%
10,CC(C)CCc1sc(NC(=O)c2cc(NC(=O)c3cc(NC(=O)CCC(=O)O)cn3C)cn2C)nc1C(=O)NCCCN(C)C.O=C(O)C(F)(F)F,-16.63%
11,Cc1ncc(CNc2ccccc2F)c(N)n1,-3.65%
12,COc1ccc(/C=C(/C(=O)Nc2cc(C(=O)Nc3cc(C(=O)NCCCN(C)C)n(C)c3)n(C)c2)c2ccc(OC)cc2)cc1.O=C(O)C(F)(F)F,-8.57%
13,CC(C)c1sc(NC(=O)c2cc(NC(=O)c3cc(NC(=O)c4cnc(Cl)c(Cl)c4)cn3C)cn2C)nc1C(=O)NCCCN(C)C.O=C(O)C(F)(F)F,-19.66%
14,CC(C)CCc1sc(NC(=O)c2cc(NC(=O)c3ccc(/C=C/c4cc5ccccc5nc4Cl)cc3)cn2C)nc1C(=O)NCCN1CCOCC1.O=C(O)C(F)(F)F,-19.26%
15,COC(=O)c1ccc(C(=O)Nc2cc(C(=O)Nc3cc(C(=O)NCCC(=N)N)n(C)c3)n(C)c2)cc1.O=C(O)C(F)(F)F,-18.97%
16,CN(C)CCCNC(=O)c1cc(NC(=O)c2cc(NC(=O)CCC(=O)O)cn2C)cn1C.O=C(O)C(F)(F)F,-8.32%
17,CCOC(=O)CCC(NC(=O)c1ccc(NCc2cn(Cc3cnc(C)nc3N)nn2)cc1)C(=O)OCC (stereo not given),-21.48%
18,Cc1ncc(CNc2ccc(F)cc2)c(N)n1,-15.16%
19,CCOC(=O)c1cc(NC(=O)c2cc(NC(=O)c3nc(N)sc3C(C)C)cn2C)cn1C,-5.15%
20,CN(C)CCCNC(=O)c1cc(NC(=O)c2cc(NC(=O)c3cc(NC(=N)c4ccccc4)cn3C)cn2C)cn1C.O=C(O)C(F)(F)F.O=C(O)C(F)(F)F,-15.33%
21,CC(C)CCc1sc(NC(=O)c2cc(NC(=O)c3ccc(/C=C/c4cc5ccccc5nc4On4nnc5ccccc54)cc3)cn2C)nc1C(=O)NCCN1CCOCC1.O=C(O)C(F)(F)F,-13.53%
22,COC(=O)CCC(=O)Nc1cc(C(=O)Nc2cc(C(=O)NCCC(=N)N)n(C)c2)n(C)c1.O=C(O)C(F)(F)F,-6.39%
23,COc1cccc(C(=N)Nc2cc(C(=O)Nc3cc(C(=O)NCCC(=N)N)n(C)c3)n(C)c2)c1.O=C(O)C(F)(F)F.O=C(O)C(F)(F)F,3.74%
24,CN(C)CCCNC(=O)c1cc(NC(=O)c2cc(NC(=O)c3ccc(C(=O)O)cc3)cn2C)cn1C.O=C(O)C(F)(F)F,-6.1%
25,CC(=O)N(C(C)=O)c1cc(C(=O)Nc2cc(C(=O)NCCC(=N)N)n(C)c2)n(C)c1.O=C(O)C(F)(F)F,6.79%
26,CCOC(=O)c1cc(NC(=O)c2cc(NC(=O)c3sc(N)nc3C(F)(F)F)cn2C)cn1C,-5.76%
27,Cc1ncc(Cn2cc(CCCCO)nn2)c(N)n1,-20.02%
28,COC(=O)CCC(=O)Nc1cc(C(=O)Nc2cc(C(=O)NCCCN(C)C)n(C)c2)n(C)c1.O=C(O)C(F)(F)F,-12.96%
29,CN(C)CCCNC(=O)c1cc(NC(=O)c2cc(NC(=O)c3cc(NC(=N)N)cn3C)cn2C)cn1C.O=C(O)C(F)(F)F.O=C(O)C(F)(F)F,-3.99%
30,CC(C)CCn1cc(NC(=O)c2cc(NC(=O)c3cc(NC(=N)c4ccccc4)cn3C)cn2C)cc1C(=O)NCCCN(C)C.O=C(O)C(F)(F)F.O=C(O)C(F)(F)F,-19.15%
